KDM5B inhibitor = blocks human KDM5B histone demethylase activity; Q9UGL1; KDM5B demethylase, FDH-coupled NADH fluorescence (FDH is formaldehyde dehydrogenase); Potency, µM (top dose mostly 57.7 µM), actives largely listed as inhibitors; 220,000 compounds, 2.6% hits; AID 1347165; active = well fitted inhibition curve with a large enough effect; inconclusive = small, poorly fitted or top-dose-only effect; inactive = no such curve, though single readings can be large or run the other way; also: potency is read from the fitted curve at half-maximal effect; 0% is about no effect; nearly all actives have a fitted effect of over 70% in size
Target sequence (Q9UGL1 whole entry, looked up): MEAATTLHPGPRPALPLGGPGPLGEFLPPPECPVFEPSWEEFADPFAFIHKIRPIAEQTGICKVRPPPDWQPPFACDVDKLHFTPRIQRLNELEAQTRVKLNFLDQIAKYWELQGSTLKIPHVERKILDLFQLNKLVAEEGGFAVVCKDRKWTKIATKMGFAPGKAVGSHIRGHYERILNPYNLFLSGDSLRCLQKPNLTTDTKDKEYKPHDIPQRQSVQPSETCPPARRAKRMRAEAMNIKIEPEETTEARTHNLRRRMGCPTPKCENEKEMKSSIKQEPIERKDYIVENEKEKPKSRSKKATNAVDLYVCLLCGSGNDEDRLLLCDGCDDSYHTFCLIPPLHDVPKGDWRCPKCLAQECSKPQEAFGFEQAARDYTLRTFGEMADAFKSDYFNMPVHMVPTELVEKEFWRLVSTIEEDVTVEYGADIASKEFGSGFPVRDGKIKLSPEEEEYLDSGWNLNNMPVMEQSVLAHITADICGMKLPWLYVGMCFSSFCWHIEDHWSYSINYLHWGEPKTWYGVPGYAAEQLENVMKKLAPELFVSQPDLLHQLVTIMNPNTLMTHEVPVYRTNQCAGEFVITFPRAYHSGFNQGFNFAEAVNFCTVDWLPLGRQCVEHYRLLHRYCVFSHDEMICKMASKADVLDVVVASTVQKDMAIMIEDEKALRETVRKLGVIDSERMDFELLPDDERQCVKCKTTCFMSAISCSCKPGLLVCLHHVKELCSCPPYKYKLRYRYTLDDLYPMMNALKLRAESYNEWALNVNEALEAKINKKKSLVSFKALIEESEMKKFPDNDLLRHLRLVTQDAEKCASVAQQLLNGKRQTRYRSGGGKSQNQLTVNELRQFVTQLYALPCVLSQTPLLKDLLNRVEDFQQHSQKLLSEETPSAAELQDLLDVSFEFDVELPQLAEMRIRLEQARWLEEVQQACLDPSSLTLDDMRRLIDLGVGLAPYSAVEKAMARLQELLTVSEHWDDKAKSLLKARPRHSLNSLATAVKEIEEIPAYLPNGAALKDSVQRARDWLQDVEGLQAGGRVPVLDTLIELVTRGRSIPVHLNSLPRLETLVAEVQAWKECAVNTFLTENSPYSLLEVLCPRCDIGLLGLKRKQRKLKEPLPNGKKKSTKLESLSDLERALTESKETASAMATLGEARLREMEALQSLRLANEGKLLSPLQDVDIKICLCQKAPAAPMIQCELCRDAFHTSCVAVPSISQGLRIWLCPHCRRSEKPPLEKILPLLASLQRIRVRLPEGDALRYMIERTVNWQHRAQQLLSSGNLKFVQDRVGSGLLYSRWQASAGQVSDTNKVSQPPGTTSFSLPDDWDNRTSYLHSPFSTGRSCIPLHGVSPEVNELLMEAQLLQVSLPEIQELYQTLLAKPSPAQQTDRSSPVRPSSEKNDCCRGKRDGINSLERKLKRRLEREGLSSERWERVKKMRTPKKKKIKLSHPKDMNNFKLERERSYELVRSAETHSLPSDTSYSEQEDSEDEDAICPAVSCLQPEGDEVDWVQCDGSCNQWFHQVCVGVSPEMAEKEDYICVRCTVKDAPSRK
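KDM5BΔAP (200 nM final) in 50 mM HEPES pH 7.5, 0.01% Tween-20 was preincubated 10 min at RT with compound over a concentration range. Substrate mix (H3K4me3 12.5 µM, α-KG 25 µM, Fe²⁺, ascorbate, NAD⁺, FDH) was added, and NADH fluorescence change over 30 min gave dose-response curves.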
IP6K1 inhibitor = blocks human inositol hexakisphosphate kinase 1. Q92551. IP6K1 kinase, ADP-Glo luminescence, 2 h; hits give low values. activity change, % (series mostly up to about 58 µM). 140,000 compounds, 0.81% hits; in the data active = activity change below about -25%; also: % is scaled to controls: 0 for no effect and ±100 for the full control effect
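ADP-Glo luminescence measures ADP made by human IP6K1 during a 2 h RT reaction with ATP/IP6 (mix at 1.3 mM/130 uM); top library doses 57.5 and 19.1 uM final.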
The depositor's hits bear a star; i = inactive; ? = inconclusive; / = not tested or not shown. Rows were chosen to be rich in hits. Some 2.7% of all compounds tested hit in one or more screens of this group.

SMILES	KDM5B inhibitor	IP6K1 inhibitor
COc1ccc(-c2cc3c(=O)n(CCNC(=O)Cc4ccsc4)ccn3n2)cc1	28.2µM*	-7.4
O=C(NCc1ccc(F)cc1)c1ccc2nnc(-c3ccoc3)n2c1	/	1.3
COC(=O)CNC(=O)c1cc(-c2cccnc2)c2nncn2n1	100µM*	18.5
CN1Cc2cccn2CC1CNC(=O)c1cc(CN2CCOCC2)on1 (configuration not stated)	17.8µM*	-0.7
Cc1ccc([S+](=O)([O-])N2CCC3(CCN(Cc4cccs4)c4ccccc4O3)CC2)cc1	i	-7.7
Fc1ccc(CNCCOc2ccccn2)cc1	i	/
COc1ccccc1C(=O)NC(=O)CSc1c(Cl)cccc1Cl	i	/
O=C(Cn1nc2c(cc1=O)CCCCC2)NC1CCCc2c1[nH]c1c(Cl)cccc21 (configuration not stated)	i	7.1
COc1ccc(C2(C(=O)N3CCC(Cc4nc(-c5ccccc5)n[nH]4)C3)CC2)cc1 (configuration not stated)	/	-5.7
Cc1nn(-c2ccccc2)c2c1C(C(C)C)N(C1CCCN(C(=O)C3CC3)C1)C2=O (configuration not stated)	/	11.0
CC(C)c1nc2nccc(-c3cc4ccccc4o3)n2n1	i	10.3
O=C(O)c1nn(Cc2ccccc2)c(=O)c2ccccc12	i	/
O=S(=O)(NC[C@H]1O[C@@H](CO)[C@@H](O)[C@H]1N1CCN(c2ccccn2)CC1)c1ccc(Cl)cc1	28.2µM*	-2.1
Cc1n[nH]c(C)c1Cc1ccc(C(=O)N2CCc3c(nc4cc(-c5ccccc5)[nH]n4c3=O)C2)o1	?	7.3
COc1ccc(Cc2nc3nccc(-c4ccc(OC)c(OC)c4)n3n2)cc1	20µM*	-2.9
CN(C)C(=O)CCc1ccc(CC2CCN(Cc3ccccc3)CC2)cc1	/	14.6
Cc1ccc(C2Cn3nnc(-c4noc(-c5ccc(C)s5)n4)c3CO2)cc1 (configuration not stated)	12.6µM*	-15.3
O=C(NC1CC1)c1ccc2nnc(-c3cccc(C(F)(F)F)c3)n2c1	/	-6.6
COc1ccc(C(=O)N[C@H]2[C@H](O)[C@H](O)C[C@@H]2c2ccc(N3CCOCC3)nc2)cc1OC	?	7.1
COc1ccc(CNC(=O)C2CCCN(c3nccc(Nc4ccc(C)cc4)n3)C2)cc1 (configuration not stated)	/	-6.4
COc1ccc(-c2cc(C(=O)NCC(C)C)c3cnn(C)c3n2)cc1	/	3.5
O=C1[C@@H]2C[C@@H](CN2Cc2ccnc3ccccc23)Oc2ccccc2N1CC1CC1	35.5µM*	-7.5
CCN(CC)Cc1nc(C2(O)CCN(C(=O)CCc3ccccc3)CC2)cs1	i	4.8
O=C(c1cc[nH]c(=O)c1)N1C[C@@H](CO)[C@H](c2ccccn2)C1	22.4µM*	0.0
COc1cccc([C@H]2CN(C(=O)c3ccc4cc[nH]c4c3)C[C@@H]2N)c1	31.6µM*	-20.1
SMILES	KDM5B inhibitor	IP6K1 inhibitor
COc1ccc(-c2ccccc2C(=O)N2CCOCC2)nn1	/	19.9
COCCNc1nc2c([S+](=O)([O-])c3ccc(OC)cc3)nnn2c2ccccc12	?	3.3
COc1ccc(NC(=O)c2ccccc2)c2cccnc12	i	/
Cn1nnnc1C1CCCN(C(=O)c2ccccc2)C1 (configuration not stated)	i	-9.3
O=C1NCCCCCCN[C@H]2C[C@H](C(=O)N3CCN(c4ccccn4)CC3)C[C@@H]12	?	9.2
COc1ccc2[nH]c(=O)c(CCC(=O)N3CCN(CC(C)C)CC3)cc2c1	28.2µM*	32.6
Cn1c(=O)c2cc(C(=O)Nc3nc(-c4ccc(C(C)(C)C)cc4)cs3)cnc2n(C)c1=O	i	/
O=C(Nc1ccc(Cl)nc1)c1ccn2cncc2c1	i	7.3
Fc1ccc(-c2noc([C@@H]3Cc4nc[nH]c4CN3CCCc3ccccc3)n2)cc1Cl	?	14.0
O=S1(=O)CCN(Cc2cn(C[C@H]3C[C@@H](NCc4cccnc4)[C@H](O)[C@@H]3O)nn2)CC1	?	10.3
CC(=O)Oc1c(-c2ccc(NC(=O)CC(C)C)cc2)c(-c2ccc(F)cc2)nn1-c1ccc(F)cc1	28.2µM*	14.4
Cc1ccc2oc(C(=O)N(C)CC(=O)Nc3ccccc3Br)cc(=O)c2c1	i	/
CN(C)c1cccc(C(=O)NCC2CCN(c3cc(-c4ccccc4)[nH]n3)CC2)c1	25.1µM*	16.6
CC1=C(C(=O)Nc2ccccc2C)C(c2ccco2)C(C#N)=C(SCC(=O)c2ccc(F)cc2)N1 (configuration not stated)	i	/
Cn1nc(CN2CCOCC2)c2c1CCN(C(=O)Nc1ccccc1)C2	/	26.2
Cc1ccc(CCNC(=O)c2cc(-c3ccncc3)nc3ccccc23)cc1	i	/
Cc1ccc2nc(C)c(C(=O)NCC(F)(F)F)cc2c1	i	/
CCOc1nccnc1NC1CCN(S(=O)(=O)C2CC2)CC1	31.6µM*	-1.0
COc1ccc(-c2[nH]nc3ncc(-c4ccccc4O)nc23)cc1F	i	-3.3
CN1CCN(c2ccc(-c3cn(C)c(=O)n4cc(COc5ccnn5C)nc34)cn2)CC1	39.8µM*	-14.6
Cc1nn(CN2CCN(S(=O)(=O)c3ccccc3Cl)CC2)c(=O)c2ccccc12	i	/
COCCCNc1nc2c([S+](=O)([O-])c3ccc(OC)cc3)nnn2c2ccccc12	31.6µM*	15.1
O=C(NCCCN1CCOCC1)c1cccnc1N1CC2CC(C1)[C@H]1CCCC(=O)N1C2 (some centres not stated)	28.2µM*	3.8
Cc1cccc(CN2CCCC3(CCN(C(=O)Cc4cccnc4)C3)C2=O)c1 (configuration not stated)	i	32.0
CCN(Cc1ccncc1)C(=O)CCC[C@@H]1[C@H]2CCCN3CCC[C@@H](CN1C(C)=O)[C@@H]23	?	-6.2
O=C(NCc1cccc(Cl)c1)N1CC=C(c2ccc(F)cc2)CC1	i	/
O=C(c1ccc2cccnc2c1O)N1CCCC(CCc2ccccc2F)C1 (configuration not stated)	11.2µM*	-9.3
Cc1noc(C)c1-c1cc(-c2cccnc2)cn2cncc12	35.5µM*	-20.8
COCCn1c(C)nnc1-c1cc(-c2cccc(OC)c2)ccn1	35.5µM*	-1.9
CCn1cnnc1CC1CCN(C(=O)CCC(=O)n2nc(C)c3ccccc32)CC1	i	0.9

Screening data (PubChem BioAssay)
